Activity calls are given as the source filed them. Rule for the calls: active = hit-call score of the fitted dose curve at least 0.9, where 1 is the maximum; inactive = score below 0.9.
Tests used:
[1] = ATG_CRE_CIS: Attagene CIS-FACTORIAL HepG2 Assay for human cAMP Responsive Element (CRE) binding protein 3 (AID 2282926); conditions: HepG2 CRE cis-reporter, Attagene multiplexed mRNA; actives raise or lower the signal
In short: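 Assay format: transient reporter transfection of HepG2, 24 h treatment, total RNA isolation with DNase I step. Reporter abundance read by fluorescence after PCR and capillary separation; DMSO-normalised gain or loss fitting.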

[2] = target: CCAAT/enhancer-binding protein beta (Homo sapiens) (UniProt P17676); assay: ATG_C_EBP_CIS: Attagene CIS-FACTORIAL HepG2 Assay for human CCAAT/Enhancer Binding Protein (C/EBP) beta (AID 2282927); conditions: HepG2 Attagene cis-factorial transcription factor reporter; actives raise or lower the signal
In short: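 HepG2, transient MRTU transfection, 24 h treatment. RT-PCR plus CE fluorescence; DMSO negative control, bidirectional fit.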

[3] = ATG_CMV_CIS: Attagene CIS-FACTORIAL HepG2 Assay for human CMV (Internal Marker) (AID 2282928); conditions: HepG2 CMV promoter reporter, transcription factor profiling; actives raise or lower the signal;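 note: endpoint acts as a background internal control marker rather than a target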
In short: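 Fluorescence intensity of RT-PCR-derived reporter fragments, resolved by capillary electrophoresis, gives the signal. HepG2 liver cells bearing transfected cis-element reporters were treated 24 h; activity in either direction was fit relative to DMSO-treated controls.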

[4] = ATG_DR4_LXR_CIS: Attagene CIS-FACTORIAL HepG2 Assay for human Liver X Receptor (LXR), DR4 submotif (AID 2282929); conditions: HepG2 Attagene DR4 cis-reporter, mRNA transcription; actives raise or lower the signal
In short: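 HepG2 cells transiently transfected with cis-promoter-driven multiplexed reporter units (DR4 element) were dosed for 24 h. Reporter mRNA was quantified by RT-PCR, fluorescent primer extension, HpaI digestion and capillary electrophoresis; bidirectional fitting versus DMSO baseline.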

[5] = ATG_AP_2_CIS: Attagene CIS-FACTORIAL HepG2 Assay for human Activator Protein 2 (AP-2) (AID 2282932); conditions: HepG2 AP-2 cis-reporter, Attagene transcription factor profiling; actives raise or lower the signal
In short: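 Read-out: fluorescent reporter mRNA via RT-PCR and capillary electrophoresis, 24 h post-dose in transiently transfected HepG2. Endogenous factors drive cis-promoter reporters; gain or loss of signal fitted bidirectionally against DMSO.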

[6] = ATG_E_Box_CIS: Attagene CIS-FACTORIAL HepG2 Assay for human Enhancer Box (E-box) (AID 2282936); conditions: HepG2 E-box cis-reporter transcription, actives raise or lower the signal
In short: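 Transiently transfected HepG2, endogenous TF-driven reporters, 24 h dosing. Readout: RT-PCR plus capillary electrophoresis of fluorescent reporter fragments. Gain or loss of signal fitted bidirectionally against DMSO baseline.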

[7] = ATG_EGR_CIS: Attagene CIS-FACTORIAL HepG2 Assay for human Early Growth Response 1 (EGR1) (AID 2282938); conditions: HepG2 Attagene CIS-FACTORIAL EGR reporter mRNA; actives raise or lower the signal
In short: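 HepG2 cells transiently transfected with cis-promoter-driven multiplexed reporter transcription units; reporter mRNA measured 24 h after compound dosing by RT-PCR, 6-FAM primer extension, HpaI digestion and capillary electrophoresis. Bidirectional fit versus DMSO baseline.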

[8] = ATG_M_19_CIS: Attagene CIS-FACTORIAL HepG2 Assay for M19 Transcription Factor (Internal Marker) (AID 2282939); conditions: HepG2 Attagene CIS-FACTORIAL M19 internal marker reporter; actives raise or lower the signal
In short: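 Following a 24 h exposure, RNA from transfected HepG2 cells was reverse-transcribed, PCR-amplified with reporter-specific primers, end-labelled with 6-FAM and HpaI-digested before capillary separation. Values represent gain or loss versus DMSO.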

[9] = ATG_Ets_CIS: Attagene CIS-FACTORIAL HepG2 Assay for human Erythroblast Transformation Specific (ETS) (AID 2282941); conditions: HepG2 ETS cis-reporter transcription, actives raise or lower the signal
In short: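 Multiplexed reporter transcript profiling: HepG2, 24 h treatment, total RNA to cDNA, PCR, 6-FAM labelling, HpaI cut, capillary electrophoresis. Gain- or loss-of-signal fitted against DMSO.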

[10] = target: Hepatocyte nuclear factor 3-beta (Homo sapiens) (UniProt Q9Y261); assay: ATG_FoxA2_CIS: Attagene CIS-FACTORIAL HepG2 Assay for human Forkhead box A2 (FOXA2) (AID 2282942); conditions: HepG2 cis-reporter transcription factor activity, 24 h; actives raise or lower the signal
In short: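 HepG2 cells transiently transfected with multiple cis-regulated reporter transcription units, dosed for 24 h. Reporter mRNA measured by RT-PCR, 6-FAM labelling, HpaI digestion and capillary electrophoresis; bidirectional fitting against DMSO baseline.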

[11] = ATG_FoxO_CIS: Attagene CIS-FACTORIAL HepG2 Assay for human Forkhead box O (FoxO) (AID 2282943); conditions: HepG2 Attagene cis-reporter, FoxO element, mRNA; actives raise or lower the signal
In short: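 Transfected HepG2 reporter cells exposed to test chemical for 24 h; reporter RNA measured by reverse transcription, PCR and fluorescent capillary electrophoresis; curves fitted for increases and decreases against DMSO.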

[12] = ATG_GATA_CIS: Attagene CIS-FACTORIAL HepG2 Assay for human GATA Binding Protein (AID 2282944); conditions: HepG2 GATA cis-element reporter, Attagene multiplex mRNA; actives raise or lower the signal
In short: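 DMSO serves as negative control and baseline for bidirectional fitting of reporter mRNA changes. HepG2 cells bearing transiently transfected cis-promoter reporters were exposed 24 h; transcripts detected via RT-PCR and capillary electrophoresis.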

[13] = ATG_M_32_CIS: Attagene CIS-FACTORIAL HepG2 Assay for M32 Transcription Factor (Internal Marker) (AID 2282949); conditions: HepG2 Attagene cis-factorial M32 reporter, mRNA; actives raise or lower the signal;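 note: background control marker of the multiplexed CIS panel rather than a real target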
In short: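 Transient MRTU transfection of HepG2; 24 h compound treatment; TriZol RNA, oligo(dT) RT, reporter PCR, 6-FAM primer extension, HpaI cut, CE. Gain/loss of signal vs DMSO.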

[14] = ATG_M_06_CIS: Attagene CIS-FACTORIAL HepG2 Assay for M06 Transcription Factor (Internal Marker) (AID 2282950); conditions: HepG2 Attagene CIS-FACTORIAL M06 internal marker reporter; actives raise or lower the signal
In short: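 Fluorescence-labelled RT-PCR products from cis-promoter reporter units, cut with HpaI and resolved by capillary electrophoresis, give the signal. Cells are human HepG2, dosed for 24 h. Serves as background control, fitted relative to DMSO.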

[15] = ATG_PXRE_CIS: Attagene CIS-FACTORIAL HepG2 Assay for human Pregnane X Receptor Element (PXRE) (AID 2282957); conditions: HepG2 Attagene CIS-FACTORIAL PXRE reporter, mRNA; actives raise or lower the signal
In short: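 Using HepG2 transfected with multiple reporter transcription units, endogenous factor-driven transcription was scored as reporter mRNA after 24 h exposure.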

[16] = ATG_Sox_CIS: Attagene CIS-FACTORIAL HepG2 Assay for human SRY-box transcription factor (SOX) (AID 2282960); conditions: HepG2 Attagene cis-factorial SOX reporter, mRNA; actives raise or lower the signal
In short: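 HepG2 cells transiently transfected with cis-element-driven multiple reporter transcription units, dosed 24 h; reporter mRNA measured by RT-PCR, FAM labelling, HpaI digestion and capillary electrophoresis. Bidirectional fit versus DMSO baseline.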

[17] = target: Transcription factor Sp1 (Homo sapiens) (UniProt P08047); assay: ATG_Sp1_CIS: Attagene CIS-FACTORIAL HepG2 Assay for human Specificity Protein 1 (Sp1) (AID 2282961); conditions: HepG2 Sp1 cis-reporter transcription, actives raise or lower the signal
In short: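 HepG2 cells transiently transfected with multiple reporter transcription units driven by cis-regulatory elements; Sp1-responsive reporter mRNA measured 24 h after dosing by RT-PCR and capillary electrophoresis fluorescence, fitted bidirectionally against DMSO baseline.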

[18] = ATG_SREBP_CIS: Attagene CIS-FACTORIAL HepG2 Assay for human Sterol Regulatory Element Binding (SREBP) (AID 2282962); conditions: HepG2 Attagene cis-factorial SREBP reporter, mRNA; actives raise or lower the signal
In short: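 Values derive from bidirectional curve fitting with DMSO as baseline. The underlying measurement is reporter mRNA from cis-element-regulated units in transiently transfected HepG2, quantified by RT-PCR and capillary electrophoresis after 24 h exposure.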

[19] = target: Signal transducer and activator of transcription 3 (Homo sapiens) (UniProt P40763); assay: ATG_STAT3_CIS: Attagene CIS-FACTORIAL HepG2 Assay for human Signal Transducer and Activator of Transcription 3 (STAT3) (AID 2282963); conditions: HepG2, Attagene cis-factorial STAT3 reporter transcription; actives raise or lower the signal
In short: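 Readout: fluorescent reporter mRNA fragments resolved by capillary electrophoresis. Setup: HepG2 transfected with MRTUs reporting endogenous transcription-factor activity, dosed 24 h. Gain or loss of signal fitted bidirectionally against DMSO control.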

[20] = ATG_TA_CIS: Attagene CIS-FACTORIAL HepG2 Assay for human TA Basal Promoter (AID 2282964); conditions: HepG2 Attagene CIS-factorial TA basal promoter reporter; actives raise or lower the signal
In short: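 Multiplexed mRNA reporter assay, HepG2, 24 h. Reporter cDNA amplified, 6-FAM primer-extended, HpaI-cut, CE-sized; DMSO = negative control and baseline.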

Chain of Signal transducer and activator of transcription 3 (Homo sapiens) (P40763 whole entry, looked up, the tested form may be a part): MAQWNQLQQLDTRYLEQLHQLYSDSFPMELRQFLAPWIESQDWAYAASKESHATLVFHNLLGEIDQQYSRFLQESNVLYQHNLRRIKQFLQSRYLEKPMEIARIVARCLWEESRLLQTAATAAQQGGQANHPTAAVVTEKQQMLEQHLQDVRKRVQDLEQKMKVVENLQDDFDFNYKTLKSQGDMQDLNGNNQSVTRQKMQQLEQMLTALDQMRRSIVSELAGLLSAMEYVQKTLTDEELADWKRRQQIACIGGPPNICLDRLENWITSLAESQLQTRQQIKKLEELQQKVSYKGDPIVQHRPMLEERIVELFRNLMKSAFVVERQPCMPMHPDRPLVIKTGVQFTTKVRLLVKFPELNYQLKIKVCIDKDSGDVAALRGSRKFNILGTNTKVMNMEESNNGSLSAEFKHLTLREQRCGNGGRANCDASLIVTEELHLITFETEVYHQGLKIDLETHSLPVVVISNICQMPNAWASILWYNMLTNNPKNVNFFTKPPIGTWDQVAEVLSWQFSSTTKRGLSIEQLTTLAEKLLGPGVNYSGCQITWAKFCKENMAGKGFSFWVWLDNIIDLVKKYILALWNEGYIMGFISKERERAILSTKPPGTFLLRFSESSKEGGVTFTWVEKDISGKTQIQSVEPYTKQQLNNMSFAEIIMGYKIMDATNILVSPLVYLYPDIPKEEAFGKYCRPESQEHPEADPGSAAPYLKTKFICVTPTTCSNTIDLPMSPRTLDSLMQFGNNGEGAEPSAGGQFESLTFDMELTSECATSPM
Chain of Hepatocyte nuclear factor 3-beta (Homo sapiens) (Q9Y261 whole entry, looked up): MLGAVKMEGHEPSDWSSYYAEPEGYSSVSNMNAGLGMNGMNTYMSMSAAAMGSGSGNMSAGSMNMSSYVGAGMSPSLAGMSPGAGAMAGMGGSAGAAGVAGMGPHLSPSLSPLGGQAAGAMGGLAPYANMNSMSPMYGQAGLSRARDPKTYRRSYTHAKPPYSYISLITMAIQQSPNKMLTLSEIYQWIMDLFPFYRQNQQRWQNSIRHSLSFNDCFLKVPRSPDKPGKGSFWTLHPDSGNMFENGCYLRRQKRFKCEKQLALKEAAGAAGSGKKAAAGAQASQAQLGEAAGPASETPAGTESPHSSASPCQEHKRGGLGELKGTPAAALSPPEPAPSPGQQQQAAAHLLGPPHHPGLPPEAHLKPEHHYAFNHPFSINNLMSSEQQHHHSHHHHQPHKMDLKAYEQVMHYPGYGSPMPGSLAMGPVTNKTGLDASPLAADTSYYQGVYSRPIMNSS
Chain of CCAAT/enhancer-binding protein beta (Homo sapiens) (P17676 whole entry, looked up): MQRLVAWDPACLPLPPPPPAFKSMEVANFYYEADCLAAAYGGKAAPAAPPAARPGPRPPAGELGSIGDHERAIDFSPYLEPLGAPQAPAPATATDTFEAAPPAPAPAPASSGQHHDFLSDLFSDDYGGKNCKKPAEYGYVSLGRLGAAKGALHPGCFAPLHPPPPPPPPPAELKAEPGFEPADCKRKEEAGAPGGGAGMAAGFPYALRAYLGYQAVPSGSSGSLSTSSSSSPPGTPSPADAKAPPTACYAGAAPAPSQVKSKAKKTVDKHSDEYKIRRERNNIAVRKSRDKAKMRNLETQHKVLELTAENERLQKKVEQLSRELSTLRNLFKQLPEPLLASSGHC
Chain of Transcription factor Sp1 (Homo sapiens) (P08047 whole entry, looked up): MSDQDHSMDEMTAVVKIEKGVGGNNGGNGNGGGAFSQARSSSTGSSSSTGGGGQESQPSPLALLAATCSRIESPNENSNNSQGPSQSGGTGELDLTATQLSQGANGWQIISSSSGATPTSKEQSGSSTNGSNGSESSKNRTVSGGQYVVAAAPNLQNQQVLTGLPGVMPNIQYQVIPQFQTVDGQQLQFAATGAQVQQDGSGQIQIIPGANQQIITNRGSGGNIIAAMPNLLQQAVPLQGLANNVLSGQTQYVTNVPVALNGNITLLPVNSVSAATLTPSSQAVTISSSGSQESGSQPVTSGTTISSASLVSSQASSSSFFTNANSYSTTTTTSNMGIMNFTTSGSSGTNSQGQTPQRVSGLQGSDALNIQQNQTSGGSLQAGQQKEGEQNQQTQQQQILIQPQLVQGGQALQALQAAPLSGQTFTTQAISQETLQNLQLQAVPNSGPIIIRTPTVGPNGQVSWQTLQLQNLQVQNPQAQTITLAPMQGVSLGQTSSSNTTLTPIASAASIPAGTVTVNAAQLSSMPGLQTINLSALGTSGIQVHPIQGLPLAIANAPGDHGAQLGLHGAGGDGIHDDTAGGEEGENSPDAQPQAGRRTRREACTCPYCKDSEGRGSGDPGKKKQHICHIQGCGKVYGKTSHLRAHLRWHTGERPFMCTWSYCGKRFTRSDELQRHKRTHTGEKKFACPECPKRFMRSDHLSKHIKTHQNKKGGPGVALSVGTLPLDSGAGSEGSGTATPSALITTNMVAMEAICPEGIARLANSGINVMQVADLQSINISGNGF

Nc1c(Cl)c(Cl)c(Cl)c(Cl)c1Cl
outcome [1]: inactive
outcome [2]: inactive
AC50 [3]: 34.2 µM (active)
outcome [4]: inactive
outcome [5]: inactive
outcome [6]: inactive
outcome [7]: inactive
outcome [8]: inactive
outcome [9]: inactive
outcome [10]: inactive
outcome [11]: inactive
outcome [12]: inactive
outcome [13]: inactive
outcome [14]: inactive
AC50 [15]: 15.4 µM (active)
outcome [16]: inactive
outcome [17]: inactive
outcome [18]: inactive
outcome [19]: inactive
outcome [20]: inactive

CCOP(O)OCC
outcome [1]: inactive
outcome [2]: inactive
outcome [3]: inactive
outcome [4]: inactive
outcome [5]: inactive
outcome [6]: inactive
outcome [7]: inactive
outcome [8]: inactive
outcome [9]: inactive
outcome [10]: inactive
outcome [11]: inactive
outcome [12]: inactive
outcome [13]: inactive
outcome [14]: inactive
AC50 [15]: 30.1 µM (active)
outcome [16]: inactive
outcome [17]: inactive
outcome [18]: inactive
outcome [19]: inactive
outcome [20]: inactive

CCc1cccc(C)c1N(C(=O)CCl)[C@@H](C)COC
outcome [1]: inactive
outcome [2]: inactive
outcome [3]: inactive
outcome [4]: inactive
outcome [5]: inactive
outcome [6]: inactive
AC50 [7]: 57.9 µM (active)
outcome [8]: inactive
outcome [9]: inactive
outcome [10]: inactive
outcome [11]: inactive
outcome [12]: inactive
outcome [13]: inactive
outcome [14]: inactive
AC50 [15]: 0.474 µM (active)
outcome [16]: inactive
outcome [17]: inactive
outcome [18]: inactive
outcome [19]: inactive
outcome [20]: inactive

N#Cc1cc(I)c(O)c(I)c1
outcome [1]: inactive
outcome [2]: inactive
outcome [3]: inactive
outcome [4]: inactive
outcome [5]: inactive
outcome [6]: inactive
outcome [7]: inactive
outcome [8]: inactive
outcome [9]: inactive
outcome [10]: inactive
outcome [11]: inactive
outcome [12]: inactive
outcome [13]: inactive
outcome [14]: inactive
outcome [15]: inactive
outcome [16]: inactive
AC50 [17]: 100 µM (active)
outcome [18]: inactive
outcome [19]: inactive
outcome [20]: inactive

CN(N=O)c1ccccc1
outcome [1]: inactive
outcome [2]: inactive
outcome [3]: inactive
outcome [4]: inactive
outcome [5]: inactive
outcome [6]: inactive
outcome [7]: inactive
outcome [8]: inactive
outcome [9]: inactive
outcome [10]: inactive
outcome [11]: inactive
outcome [12]: inactive
outcome [13]: inactive
outcome [14]: inactive
outcome [15]: inactive
outcome [16]: inactive
outcome [17]: inactive
outcome [18]: inactive
outcome [19]: inactive
outcome [20]: inactive

ClCCCCCCCl
outcome [1]: inactive
outcome [2]: inactive
outcome [3]: inactive
outcome [4]: inactive
outcome [5]: inactive
outcome [6]: inactive
outcome [7]: inactive
outcome [8]: inactive
outcome [9]: inactive
outcome [10]: inactive
outcome [11]: inactive
outcome [12]: inactive
outcome [13]: inactive
outcome [14]: inactive
outcome [15]: inactive
outcome [16]: inactive
outcome [17]: inactive
outcome [18]: inactive
outcome [19]: inactive
outcome [20]: inactive

CCCC=NO
outcome [1]: inactive
outcome [2]: inactive
outcome [3]: inactive
outcome [4]: inactive
outcome [5]: inactive
outcome [6]: inactive
outcome [7]: inactive
outcome [8]: inactive
outcome [9]: inactive
outcome [10]: inactive
outcome [11]: inactive
outcome [12]: inactive
outcome [13]: inactive
outcome [14]: inactive
outcome [15]: inactive
outcome [16]: inactive
outcome [17]: inactive
outcome [18]: inactive
outcome [19]: inactive
outcome [20]: inactive
